Reference: PubChem BioAssay
For part of these data: Results with a measured potency or affinity are listed apart. Active and inactive are the calls of the source. Unless noted, how the calls were made is not given here.

Experiments:
[1] = antimalarial activity against Dd2 strain (AID 2302;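 active means growth inhibition above 50% at the single 2 µM test dose, taken to imply half-maximal potency below 2 µM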;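 further: 0% = DMSO untreated growth and 100% = chloroquine plus artemisinin killed control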); conditions: P. falciparum Dd2 in RBCs, LDH growth readout, 72 h; at 2 µM; stronger effect = higher value
[2] = HepG2 cytotoxicity, primary screen, cytotoxicity control for P. falciparum antimalarial project, cell-based, ATP luminescence (AID 2303;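 active means inhibition above 50%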;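 further: 0% = DMSO wells and 100% = digitonin-killed cells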); conditions: HepG2 viability, 24-48 h, at 10 µM, stronger effect = higher value
[3] = biological target: L-lactate dehydrogenase (Plasmodium falciparum (isolate CDC / Honduras)) (UniProt Q27743); test: PfLDH activity inhibition – cell lysate, 3D7 strain, counter-screen for P. falciparum growth inhibition project (AID 2304);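 further: 0% = vehicle and 100% = reference inhibitor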; conditions: P. falciparum 3D7 crude extract, LDH APAD/NBT absorbance; at 2 µM; stronger effect = higher value
[4] = inhibition of 3D7 malaria parasite growth – strain 3D7 (AID 2306);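 further: 0% = DMSO wells and 100% = chloroquine plus artemisinin control wells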; conditions: P. falciparum 3D7 erythrocytic growth, LDH absorbance, 72 h; at 2 µM; stronger effect = higher value
[5] = biological target: Calcium-dependent protein kinase 1 (Plasmodium falciparum (isolate 3D7)) (UniProt P62344); test: PfCDPK1 kinase inhibitors, biochemical, TCAMS library (AID 1159585; cut-off not given, nearly all actives have IC50 up to about 0.98 µM;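 further: inhibitors leave more ATP so luminescence rises with inhibition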); conditions: recombinant PfCDPK1, Kinase-Glo ATP depletion luminescence
[6] = biological target: Plasmodium falciparum protein kinase 6 (PK6, PF3D7_1337100) (UniProt Q8IDW1); test: PfPK6 kinase inhibitors, biochemical, TCAMS library (AID 1159586); conditions: recombinant PfPK6, Kinase-Glo ATP depletion luminescence
[7] = biological target: Protein kinase 7 (PK7), Plasmodium falciparum 3D7 (PF3D7_0213400) (UniProt Q7YTF7); test: inhibition of Plasmodium PK7 catalytic activity – biochemical, TCAMS antimalarial set, Kinase-Glo luminescence (AID 1159587); conditions: recombinant PfPK7, Kinase-Glo ATP depletion luminescence
[8] = biological target: Calcium-dependent protein kinase 4 (Plasmodium falciparum (isolate 3D7)) (UniProt Q8IBS5); test: PfCDPK4 kinase inhibitors, biochemical, TCAMS library (AID 1159588; cut-off not given, nearly all actives have IC50 up to about 0.91 µM); conditions: recombinant PfCDPK4, Kinase-Glo ATP depletion luminescence
Chain of Calcium-dependent protein kinase 4 (Plasmodium falciparum (isolate 3D7)) (Q8IBS5 whole entry, looked up): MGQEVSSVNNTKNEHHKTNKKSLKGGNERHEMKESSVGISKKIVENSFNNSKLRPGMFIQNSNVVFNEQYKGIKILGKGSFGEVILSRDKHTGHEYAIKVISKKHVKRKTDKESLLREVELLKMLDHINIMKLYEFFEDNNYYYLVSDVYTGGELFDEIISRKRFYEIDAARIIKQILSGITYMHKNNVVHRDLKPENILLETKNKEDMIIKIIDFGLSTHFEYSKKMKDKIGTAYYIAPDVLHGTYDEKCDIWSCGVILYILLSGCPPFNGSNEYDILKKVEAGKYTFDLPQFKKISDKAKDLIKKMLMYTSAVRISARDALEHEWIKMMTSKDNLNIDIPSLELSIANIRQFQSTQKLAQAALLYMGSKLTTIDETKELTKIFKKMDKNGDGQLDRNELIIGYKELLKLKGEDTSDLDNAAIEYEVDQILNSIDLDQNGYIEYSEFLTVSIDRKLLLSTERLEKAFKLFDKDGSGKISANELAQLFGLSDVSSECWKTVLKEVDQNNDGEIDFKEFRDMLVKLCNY

Chain of Plasmodium falciparum protein kinase 6 (PK6, PF3D7_1337100) (Q8IDW1 1-305): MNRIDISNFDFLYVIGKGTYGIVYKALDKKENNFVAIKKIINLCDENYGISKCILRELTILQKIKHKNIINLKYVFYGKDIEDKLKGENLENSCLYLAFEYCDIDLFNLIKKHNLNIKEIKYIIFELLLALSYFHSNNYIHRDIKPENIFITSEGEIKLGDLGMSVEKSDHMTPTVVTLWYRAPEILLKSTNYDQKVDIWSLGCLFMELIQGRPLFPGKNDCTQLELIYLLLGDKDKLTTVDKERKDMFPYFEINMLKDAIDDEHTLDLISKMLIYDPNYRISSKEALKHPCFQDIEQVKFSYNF
Chain of L-lactate dehydrogenase (Plasmodium falciparum (isolate CDC / Honduras)) (Q27743 whole entry, looked up): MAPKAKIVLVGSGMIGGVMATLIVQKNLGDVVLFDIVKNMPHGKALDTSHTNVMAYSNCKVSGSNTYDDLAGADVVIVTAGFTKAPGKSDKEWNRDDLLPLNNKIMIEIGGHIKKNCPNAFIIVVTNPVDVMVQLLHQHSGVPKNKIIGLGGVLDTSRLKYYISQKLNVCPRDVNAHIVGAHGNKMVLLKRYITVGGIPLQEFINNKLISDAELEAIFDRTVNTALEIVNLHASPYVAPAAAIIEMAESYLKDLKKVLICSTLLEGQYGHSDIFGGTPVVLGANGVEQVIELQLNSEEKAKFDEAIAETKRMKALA
Chain of Protein kinase 7 (PK7), Plasmodium falciparum 3D7 (PF3D7_0213400) (Q7YTF7 1-343): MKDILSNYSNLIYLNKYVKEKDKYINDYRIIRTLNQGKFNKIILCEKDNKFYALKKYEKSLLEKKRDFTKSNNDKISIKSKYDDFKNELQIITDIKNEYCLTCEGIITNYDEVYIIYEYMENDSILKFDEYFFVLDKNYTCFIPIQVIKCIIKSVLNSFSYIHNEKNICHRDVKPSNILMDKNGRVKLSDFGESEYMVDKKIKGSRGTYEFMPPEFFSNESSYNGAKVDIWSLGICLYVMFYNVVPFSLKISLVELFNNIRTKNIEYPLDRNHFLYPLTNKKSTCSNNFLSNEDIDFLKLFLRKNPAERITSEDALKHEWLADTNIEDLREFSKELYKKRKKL
Chain of Calcium-dependent protein kinase 1 (Plasmodium falciparum (isolate 3D7)) (P62344 whole entry, looked up): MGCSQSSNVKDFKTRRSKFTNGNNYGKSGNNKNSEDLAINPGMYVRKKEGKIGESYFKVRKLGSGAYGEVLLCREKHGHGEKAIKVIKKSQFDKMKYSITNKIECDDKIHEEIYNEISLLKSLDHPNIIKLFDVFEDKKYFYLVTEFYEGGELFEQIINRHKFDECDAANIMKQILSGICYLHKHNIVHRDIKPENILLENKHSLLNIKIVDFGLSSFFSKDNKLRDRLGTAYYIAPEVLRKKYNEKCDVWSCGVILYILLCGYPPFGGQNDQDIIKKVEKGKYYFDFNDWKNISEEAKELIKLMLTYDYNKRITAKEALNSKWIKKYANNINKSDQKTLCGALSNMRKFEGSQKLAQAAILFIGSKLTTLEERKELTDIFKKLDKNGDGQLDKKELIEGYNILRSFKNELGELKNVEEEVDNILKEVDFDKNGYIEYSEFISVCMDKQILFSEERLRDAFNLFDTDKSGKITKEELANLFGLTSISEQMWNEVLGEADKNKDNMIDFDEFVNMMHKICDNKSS

c1cc(CN2CCCCC2)cc(-c2ccc(-c3nc4ccccc4[nH]3)s2)c1
inactive: inhibition [2] 11% | inhibition [3] 2% | outcome [5] | outcome [6] | outcome [7] | outcome [8]
active: growth inhibition [1] 100% | growth inhibition [4] 101%

COc1ccc(CN2CCC(C(=O)Nc3cccc(-c4cccc(Cl)c4)c3)CC2)cc1O
active: growth inhibition [4] 91%
inactive: growth inhibition [1] 0% | inhibition [2] 25% | inhibition [3] -2% | outcome [5] | outcome [6] | outcome [7] | outcome [8]

O=C(NC1CCCCC1)N(Cc1cccc(-c2ccc(CNCCc3ccccc3)cc2)c1)C1CCN(Cc2ccccc2)CC1
inactive: inhibition [3] 4% | outcome [5] | outcome [6] | outcome [7] | outcome [8]
active: growth inhibition [1] 93% | inhibition [2] 61% | growth inhibition [4] 93%

O=C(NC(=O)c1ccccc1)NC1CCN(c2ccnc3cc(Cl)ccc23)C1 (stereo not drawn)
inactive: inhibition [2] 32% | inhibition [3] -2% | outcome [5] | outcome [6] | outcome [7] | outcome [8]
active: growth inhibition [1] 99% | growth inhibition [4] 101%

CCCCNc1ccc(C(=O)NC2CCN(C[C@H](O)c3ccnc4ccc(OC)cc34)CC2)cc1
inactive: inhibition [2] 12% | inhibition [3] -8% | outcome [5] | outcome [6] | outcome [7] | outcome [8]
active: growth inhibition [1] 64% | growth inhibition [4] 90%

COc1ccc(CNCc2ccc(-c3ccc(-c4nc5ccc(C(F)(F)F)cc5[nH]4)s3)cc2)cc1
active: growth inhibition [1] 98% | growth inhibition [4] 100%
inactive: inhibition [2] 38% | inhibition [3] -1% | outcome [5] | outcome [6] | outcome [7] | outcome [8]

CCC(CC)n1cc2c(ccc3nc(N)nc(N)c32)n1
inactive: growth inhibition [1] -2% | inhibition [3] 4% | outcome [5] | outcome [6] | outcome [7] | outcome [8]
active: inhibition [2] 61% | growth inhibition [4] 91%

O=C(NCCc1ccccc1F)c1cc(Br)cc(N2CCN(c3ccncc3)CC2)c1
active: growth inhibition [1] 67% | growth inhibition [4] 97%
inactive: inhibition [2] 29% | inhibition [3] -2% | outcome [5] | outcome [6] | outcome [7] | outcome [8]

Cc1ccc(Nc2nc(C)cc(NCc3ccc(-n4ccnc4)cc3)n2)cc1
active: growth inhibition [1] 100% | growth inhibition [4] 101%
inactive: inhibition [2] 33% | inhibition [3] 1% | outcome [5] | outcome [6] | outcome [7] | outcome [8]

CN(Cc1cc(C(F)(F)F)cc(C(F)(F)F)c1)C(=O)[C@H]1CNC[C@@H]1c1ccc(F)cc1
active: growth inhibition [4] 92%
inactive: growth inhibition [1] 4% | inhibition [2] 1% | inhibition [3] -5% | outcome [5] | outcome [6] | outcome [7] | outcome [8]

CCN1CCN(c2cc(C)c3cc(NC(=O)c4cccc([N+](=O)[O-])c4)ccc3n2)CC1
inactive: inhibition [3] -3% | outcome [5] | outcome [6] | outcome [7] | outcome [8]
active: growth inhibition [1] 73% | inhibition [2] 74% | growth inhibition [4] 99%

O=C(Nc1cccc(-c2nn3ncccc3c2-c2ccnc(Nc3cccc(C(F)(F)F)c3)n2)c1)c1c(F)cccc1F
active: growth inhibition [1] 68% | growth inhibition [4] 97%
inactive: inhibition [2] 49% | inhibition [3] -2% | outcome [5] | outcome [6] | outcome [7] | outcome [8]

O=C(Nc1ccc(-c2nc3cc4ccccc4cc3[nH]2)cc1)c1cccc(Br)c1
inactive: inhibition [3] -5% | outcome [5] | outcome [6] | outcome [7] | outcome [8]
active: growth inhibition [1] 89% | inhibition [2] 50% | growth inhibition [4] 101%

O=C(Nc1ccc(N2CCC(Nc3ccccn3)CC2)cc1)c1cnc(Cl)c(Cl)c1
active: growth inhibition [4] 83%
inactive: growth inhibition [1] 1% | inhibition [2] 46% | inhibition [3] 0% | outcome [5] | outcome [6] | outcome [7] | outcome [8]

Nc1nc(N)c2c(ccc3c2ncn3Cc2ccccc2)n1
inactive: inhibition [3] 4% | outcome [5] | outcome [6] | outcome [7] | outcome [8]
active: growth inhibition [1] 96% | inhibition [2] 71% | growth inhibition [4] 96%

CC(=O)N1N=C(c2ccc(F)cc2)Sc2c1nc(C1CCCCC1)n2C(C)=O
inactive: growth inhibition [1] 9% | inhibition [2] 4% | inhibition [3] 4% | outcome [5] | outcome [6] | outcome [7] | outcome [8]
active: growth inhibition [4] 92%

COc1cccc(NC(=O)Cn2c(C)c(C(=O)C(F)(F)F)c3ccccc32)c1
inactive: inhibition [2] 2% | inhibition [3] -5% | outcome [5] | outcome [6] | outcome [7] | outcome [8]
active: growth inhibition [1] 94% | growth inhibition [4] 97%

CN(C)c1c(CNCCCCCCNCc2ccc3ccccc3c2N(C)C)ccc2ccccc12
active: growth inhibition [1] 51% | inhibition [2] 100% | growth inhibition [4] 100%
inactive: inhibition [3] -2% | outcome [5] | outcome [6] | outcome [7] | outcome [8]

O=C(c1cccc(COc2ccc3c(c2)CCN(C2CCCC2)CC3)c1)N1CCN(c2ccncc2)CC1
inactive: growth inhibition [1] 35% | inhibition [2] 49% | inhibition [3] -8% | outcome [5] | outcome [6] | outcome [7] | outcome [8]
active: growth inhibition [4] 100%

N#Cc1ccc(N(CCOc2ccc(Cl)cc2)Cc2ccccc2C(F)(F)F)cc1C(F)(F)F
inactive: inhibition [2] 3% | inhibition [3] 2% | outcome [5] | outcome [6] | outcome [7] | outcome [8]
active: growth inhibition [1] 64% | growth inhibition [4] 91%

O=c1cc(NCCCNCc2[nH]c3cc(Cl)ccc3c2Cl)[nH]c2ccccc12
inactive: growth inhibition [1] 1% | inhibition [2] 5% | inhibition [3] -2% | outcome [5] | outcome [6] | outcome [7] | outcome [8]
active: growth inhibition [4] 91%
